Results from the supplement of paper PMC10849652.
The full data set covers some 7,900 targets. This sample favours those with a hit. About 0.6% of all pairs of compound and target were hits. Values without a mark were called inactive.

What was measured:
Experiment in all cases: log2 fold change, soluble protein after heating vs DMSO (PISA); higher = thermal stabilisation; K562 cells, 10 uM, 30 min; active = over 0.2 and 3.5 SD of the protein, either way, in both replicates (recomputed)
[1] = compound: CS(=O)(=O)c1ccc(-c2cnc(N)c(C(=O)Nc3ccccc3)n2)cc1
Procedure, shortened: (§1)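 Soluble protein was defined as the supernatant after 21,000xg for 90 min. It came from K562 cells at 2×10^6 cells/mL given 10 μM compound for 30 min, heated in aliquots for 3 min across 48°C-58°C, pooled, and extracted in PBS with 0.5% NP-40 at 4°C, and was quantified by TMTpro 16plex LC-MS/MS with equalised channel sums. Thermal stability against control samples, from duplicates, is reported as log2 fold change.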

[2] = compound: C[C@@H](Oc1cc(-c2cnn(C3CCNCC3)c2)cnc1N)c1c(Cl)ccc(F)c1Cl [crizotinib]
Procedure, shortened: as §1

[3] = compound: C[C@H](C1=CC=C(C=C1)C(=O)NC2=C3C=CNC3=NC=C2)N
Procedure, shortened: as §1

[4] = compound: C[C@H](Nc1ncnc2nc[nH]c12)c1cc2cccc(Cl)c2c(=O)n1-c1ccccc1 [duvelisib]
Procedure, shortened: as §1

[5] = compound: Cc1cc(Nc2cc(CN3CCOCC3)c3nc(C)c(Cc4ccc(Cl)cc4F)n3n2)n[nH]1 [gandotinib]
Procedure, shortened: as §1

[6] = compound: Cc1cc(Nc2cc(N3CCN(C)CC3)nc(Sc3ccc(NC(=O)C4CC4)cc3)n2)n[nH]1 [tozasertib]
Procedure, shortened: as §1

[7] = compound: Cc1cc(SCc2sc(-c3ccc(C(F)(F)F)cc3)nc2C)ccc1OCC(=O)O
Procedure, shortened: as §1

[8] = compound: Cc1ccc(-n2nc(C(C)(C)C)cc2NC(=O)Nc2ccc(OCCN3CCOCC3)c3ccccc23)cc1 [doramapimod]
Procedure, shortened: as §1

[9] = compound: Cc1ccc(C(=O)N(CCCN)[C@@H](c2nc3cc(Cl)ccc3c(=O)n2Cc2ccccc2)C(C)C)cc1 [ispinesib]
Procedure, shortened: as §1

[10] = compound: Cc1ccc(NC(=O)c2ccc(CN3CC[C@H](N(C)C)C3)c(C(F)(F)F)c2)cc1Nc1nccc(-c2cncnc2)n1 [bafetinib]
Procedure, shortened: as §1

[11] = compound: Cc1cccc(CC(=O)N2CCc3c2ccc(-c2cn(C)c4ncnc(N)c24)c3F)n1
Procedure, shortened: as §1

[12] = compound: Cc1cn(-c2cc(NC(=O)c3ccc(C)c(Nc4nccc(-c5cccnc5)n4)c3)cc(C(F)(F)F)c2)cn1 [nilotinib]
Procedure, shortened: as §1

[13] = compound: Cc1nc(Nc2n[nH]c3c2CN(C(=O)N[C@H](CN(C)C)c2ccccc2)C3(C)C)c2sccc2n1
Procedure, shortened: as §1

[14] = compound: Cc1nc(Nc2ncc(C(=O)Nc3c(C)cccc3Cl)s2)cc(N2CCN(CCO)CC2)n1 [dasatinib]
Procedure, shortened: as §1

[15] = compound: Cc1ncc(-c2ccnc(Nc3ccc(S(C)(=O)=O)cc3)n2)n1C(C)C
Procedure, shortened: as §1

[16] = compound: Cn1cc(-c2ccc3c(c2)CCN3C(=O)Cc2cccc(C(F)(F)F)c2)c2c(N)ncnc21
Procedure, shortened: as §1

[17] = compound: Cn1cc(-c2ccc3nnc(C(F)(F)c4ccc5ncccc5c4)n3n2)cn1
Procedure, shortened: as §1

[18] = compound: Cn1cncc1[C@@](N)(c1ccc(Cl)cc1)c1ccc2c(c1)c(-c1cccc(Cl)c1)cc(=O)n2C [tipifarnib]
Procedure, shortened: as §1

[19] = compound: FC(F)(F)c1ccc(/C=C/c2nc(COc3ccc(CCCCn4ccnn4)cc3)co2)cc1 [mubritinib]
Procedure, shortened: as §1

[20] = compound: C[C@@H]1COCCN1C2=NC(=NC(=C2)C3(CC3)S(=O)(=O)C)C4=C5C=CNC5=CC=C4
Procedure, shortened: as §1

Sequence of UniProt A6NEQ0 (A6NEQ0 whole entry, looked up): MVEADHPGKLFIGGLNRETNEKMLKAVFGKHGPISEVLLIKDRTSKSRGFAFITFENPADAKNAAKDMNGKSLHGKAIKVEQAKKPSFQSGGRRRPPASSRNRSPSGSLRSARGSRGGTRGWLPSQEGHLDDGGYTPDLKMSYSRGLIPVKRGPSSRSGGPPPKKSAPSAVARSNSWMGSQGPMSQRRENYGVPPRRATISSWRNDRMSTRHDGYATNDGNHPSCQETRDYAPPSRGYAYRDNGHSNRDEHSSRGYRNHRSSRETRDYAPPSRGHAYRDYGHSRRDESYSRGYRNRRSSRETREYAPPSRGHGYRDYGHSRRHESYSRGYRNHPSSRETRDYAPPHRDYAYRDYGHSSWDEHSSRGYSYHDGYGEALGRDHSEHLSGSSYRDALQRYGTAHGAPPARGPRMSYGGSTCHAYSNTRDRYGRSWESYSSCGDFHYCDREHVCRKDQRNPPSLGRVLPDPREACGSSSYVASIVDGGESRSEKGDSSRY
Sequence of UniProt O00560 (O00560 whole entry, looked up): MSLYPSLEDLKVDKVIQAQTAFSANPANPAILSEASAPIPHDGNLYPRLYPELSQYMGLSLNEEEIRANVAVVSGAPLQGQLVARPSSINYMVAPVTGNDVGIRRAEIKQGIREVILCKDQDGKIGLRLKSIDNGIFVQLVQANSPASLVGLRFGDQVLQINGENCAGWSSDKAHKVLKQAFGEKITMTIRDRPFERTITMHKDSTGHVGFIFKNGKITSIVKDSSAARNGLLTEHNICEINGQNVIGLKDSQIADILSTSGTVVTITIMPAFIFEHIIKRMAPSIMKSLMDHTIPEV
Sequence of UniProt Q9Y3L5 (Q9Y3L5 whole entry, looked up): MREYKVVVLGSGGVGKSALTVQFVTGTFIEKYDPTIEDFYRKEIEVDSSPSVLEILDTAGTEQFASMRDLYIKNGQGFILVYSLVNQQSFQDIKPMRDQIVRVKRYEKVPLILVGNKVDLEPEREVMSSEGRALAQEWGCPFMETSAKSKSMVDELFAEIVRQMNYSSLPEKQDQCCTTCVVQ
Sequence of UniProt Q02383 (Q02383 whole entry, looked up): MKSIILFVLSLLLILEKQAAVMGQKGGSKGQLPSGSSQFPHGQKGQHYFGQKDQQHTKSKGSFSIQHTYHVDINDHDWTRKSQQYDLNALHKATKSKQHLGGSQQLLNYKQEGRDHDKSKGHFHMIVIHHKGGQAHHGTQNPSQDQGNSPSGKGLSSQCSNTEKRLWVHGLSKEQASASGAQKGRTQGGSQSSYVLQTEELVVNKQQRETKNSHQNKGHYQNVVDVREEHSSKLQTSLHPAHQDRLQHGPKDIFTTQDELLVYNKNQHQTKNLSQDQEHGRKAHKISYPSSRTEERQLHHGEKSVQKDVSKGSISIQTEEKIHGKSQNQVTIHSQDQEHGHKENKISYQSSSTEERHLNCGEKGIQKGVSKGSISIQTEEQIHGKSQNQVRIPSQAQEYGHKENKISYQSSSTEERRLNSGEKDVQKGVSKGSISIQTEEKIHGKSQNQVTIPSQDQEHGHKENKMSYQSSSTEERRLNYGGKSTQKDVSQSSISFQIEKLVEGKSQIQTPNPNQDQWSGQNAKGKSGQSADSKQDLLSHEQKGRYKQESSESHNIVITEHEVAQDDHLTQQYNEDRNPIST
Sequence of UniProt P78332 (P78332 whole entry, looked up): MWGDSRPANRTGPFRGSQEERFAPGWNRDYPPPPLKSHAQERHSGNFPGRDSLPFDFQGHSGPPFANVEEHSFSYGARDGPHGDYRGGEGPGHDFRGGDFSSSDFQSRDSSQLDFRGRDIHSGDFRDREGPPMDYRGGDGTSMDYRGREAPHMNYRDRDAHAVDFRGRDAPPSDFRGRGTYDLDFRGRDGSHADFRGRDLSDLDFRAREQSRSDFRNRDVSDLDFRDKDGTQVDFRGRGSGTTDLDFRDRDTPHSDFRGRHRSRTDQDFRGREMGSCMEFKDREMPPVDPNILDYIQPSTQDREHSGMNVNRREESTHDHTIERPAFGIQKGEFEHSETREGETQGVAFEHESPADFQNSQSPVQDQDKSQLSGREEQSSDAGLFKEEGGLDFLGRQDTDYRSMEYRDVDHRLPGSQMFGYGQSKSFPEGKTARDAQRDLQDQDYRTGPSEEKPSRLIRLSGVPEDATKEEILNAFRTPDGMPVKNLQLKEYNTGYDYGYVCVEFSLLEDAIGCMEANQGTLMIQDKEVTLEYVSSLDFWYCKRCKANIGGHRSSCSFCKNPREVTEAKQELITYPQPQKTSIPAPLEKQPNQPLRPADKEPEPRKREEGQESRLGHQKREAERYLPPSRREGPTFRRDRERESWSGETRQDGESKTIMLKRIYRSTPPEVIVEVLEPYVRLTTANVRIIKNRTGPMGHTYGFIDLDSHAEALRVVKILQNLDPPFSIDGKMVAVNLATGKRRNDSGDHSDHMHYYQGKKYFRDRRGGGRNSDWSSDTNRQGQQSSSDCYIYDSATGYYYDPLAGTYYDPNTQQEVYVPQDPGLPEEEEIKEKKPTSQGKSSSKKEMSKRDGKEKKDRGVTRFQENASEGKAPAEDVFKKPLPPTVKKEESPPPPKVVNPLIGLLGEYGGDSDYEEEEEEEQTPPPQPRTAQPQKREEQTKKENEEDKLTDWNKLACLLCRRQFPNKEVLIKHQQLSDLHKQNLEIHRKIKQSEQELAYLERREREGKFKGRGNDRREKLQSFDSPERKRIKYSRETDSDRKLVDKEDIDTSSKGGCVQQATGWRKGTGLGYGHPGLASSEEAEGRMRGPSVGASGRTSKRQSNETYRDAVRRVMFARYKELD
Sequence of UniProt Q86X27 (Q86X27 whole entry, looked up): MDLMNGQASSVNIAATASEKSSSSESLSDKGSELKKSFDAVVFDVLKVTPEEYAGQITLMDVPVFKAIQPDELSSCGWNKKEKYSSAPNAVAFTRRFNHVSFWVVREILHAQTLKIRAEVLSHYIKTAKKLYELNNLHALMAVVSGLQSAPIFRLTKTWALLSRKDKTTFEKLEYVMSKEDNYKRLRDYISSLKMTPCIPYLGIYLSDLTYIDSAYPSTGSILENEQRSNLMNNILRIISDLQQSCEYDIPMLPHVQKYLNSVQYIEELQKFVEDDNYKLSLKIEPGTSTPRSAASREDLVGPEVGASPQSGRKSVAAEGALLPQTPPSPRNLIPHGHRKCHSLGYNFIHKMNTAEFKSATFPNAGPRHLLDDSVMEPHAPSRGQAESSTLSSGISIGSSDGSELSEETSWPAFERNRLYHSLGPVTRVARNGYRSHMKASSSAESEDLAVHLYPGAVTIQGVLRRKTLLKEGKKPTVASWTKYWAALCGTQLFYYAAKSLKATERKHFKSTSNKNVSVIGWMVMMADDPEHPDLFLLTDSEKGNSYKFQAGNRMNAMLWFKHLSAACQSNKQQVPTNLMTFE
Sequence of UniProt Q5VTB9 (Q5VTB9 whole entry, looked up): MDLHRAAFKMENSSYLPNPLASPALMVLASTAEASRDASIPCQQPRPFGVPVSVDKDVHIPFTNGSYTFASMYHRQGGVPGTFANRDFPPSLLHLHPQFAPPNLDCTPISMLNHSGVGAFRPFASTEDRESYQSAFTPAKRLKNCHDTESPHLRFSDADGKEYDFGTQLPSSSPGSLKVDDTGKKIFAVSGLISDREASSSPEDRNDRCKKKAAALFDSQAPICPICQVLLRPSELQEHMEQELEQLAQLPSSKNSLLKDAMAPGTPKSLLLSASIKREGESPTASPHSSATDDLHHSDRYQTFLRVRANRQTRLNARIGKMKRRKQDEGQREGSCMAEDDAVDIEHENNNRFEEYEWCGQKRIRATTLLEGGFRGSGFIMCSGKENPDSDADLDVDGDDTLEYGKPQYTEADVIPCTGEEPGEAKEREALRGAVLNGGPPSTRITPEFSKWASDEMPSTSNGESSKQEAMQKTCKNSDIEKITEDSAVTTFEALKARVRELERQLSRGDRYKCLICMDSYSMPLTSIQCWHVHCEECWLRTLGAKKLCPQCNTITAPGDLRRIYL

| Target | log2 fold change [1] | log2 fold change [2] | log2 fold change [3] | log2 fold change [4] | log2 fold change [5] | log2 fold change [6] | log2 fold change [7] | log2 fold change [8] | log2 fold change [9] | log2 fold change [10] | log2 fold change [11] | log2 fold change [12] | log2 fold change [13] | log2 fold change [14] | log2 fold change [15] | log2 fold change [16] | log2 fold change [17] | log2 fold change [18] | log2 fold change [19] | log2 fold change [20] |
| --- | --- | --- | --- | --- | --- | --- | --- | --- | --- | --- | --- | --- | --- | --- | --- | --- | --- | --- | --- | --- |
| RCOR3 isoform 3 (UniProt Q9P2K3) | -0.039 | -0.117 | -0.061 | 0.105 | -0.015 | 0.091 | 0.104 | -0.047 | -0.065 | 0.023 | 0.039 | -0.019 | 0.001 | -0.09 | -0.022 | -0.056 | 0.006 | -0.119 | 0.09 | – |
| RALGPS2 (UniProt Q86X27) | – | -0.237 | 0.222 | -0.117 | 0.08 | -0.112 | 0.106 | 0.289 | – | -0.072 | -0.001 | – | – | -0.011 | – | 0.043 | – | – | -0.198 | -0.199 |
| RAP2C (UniProt Q9Y3L5) | -0.046 | – | -0.144 | 0.06 | -0.742 (active) | -0.039 | -0.108 | – | 0.009 | 0.115 | 0.157 | 0.181 | 0.069 | 0.018 | 0.019 | 0.047 | -0.032 | 0.086 | 0.041 | 0.007 |
| SDCBP isoform 2 (UniProt O00560) | 0.093 | – | – | 0.019 | 0.058 | 0.045 | 0.069 | – | -0.185 | -0.298 | -0.066 | 0.108 | -0.219 | -0.083 | -0.205 | – | -0.085 | 0.109 | 0.033 | -0.108 |
| SIK3 (UniProt H0Y4E8) | -0.144 | 0.084 | 0.027 | 0.035 | 0.118 | -0.106 | -0.056 | -0.058 | 0.185 | – | -0.122 | -0.053 | -0.179 | -0.037 | 0.003 | -0.016 | 0 | 0.251 | -0.035 | – |
| SEPTIN5 (UniProt G3XAH0) | -0.042 | – | -0.089 | -0.032 | -0.153 | -0.028 | -0.036 | – | -0.017 | -0.038 | -0.013 | -0.05 | -0.024 | -0.049 | -0.008 | -0.05 | 0.082 | 0.006 | -0.011 | 0.087 |
| RBMY1E (UniProt A6NEQ0) | – | -0.122 | -0.12 | – | -0.137 | 0.113 | – | -0.007 | -0.148 | -0.041 | 0.219 | 0.009 | -0.038 | – | 0.026 | 0.29 | -0.164 | -0.016 | 0.192 | – |
| RPS3A (UniProt D6R9B6) | -0.014 | – | – | -0.015 | – | -0.134 | 0.069 | – | – | – | – | – | – | 0.155 | – | – | – | – | – | – |
| RPS19 (UniProt M0R2L9) | – | – | – | – | – | -0.034 | – | – | – | – | – | 0.116 | 0 | – | -0.267 | – | – | -0.126 | 0.229 | – |
| RNF220 isoform 3 (UniProt Q5VTB9) | – | – | – | – | – | – | – | – | – | – | – | – | – | – | – | – | – | -0.282 | – | – |
| RBM6 (UniProt P78332) | 0 | 0.148 | 0.013 | -0.154 | -0.043 | -0.094 | -0.183 | 0.032 | – | – | -0.048 | 0.062 | -0.109 | 0.025 | -0.194 | -0.052 | – | 0.028 | -0.072 | – |
| SEMG2 (UniProt Q02383) | -0.058 | – | -0.021 | – | -0.032 | -0.043 | – | – | – | -0.089 | 0.016 | -0.083 | 0.056 | – | 0.003 | 0.008 | – | – | -0.044 | 0.096 |
